DT40 TDP1 CPT: growth inhibition of DT40 Tdp1-/-;hTDP1 cells with camptothecin (screen for TDP1 inhibitors); chicken DT40 Tdp1-/-;hTDP1 cells + 20 nM CPT, ATP luminescence, 48 h; Potency, µM (titrated, usually from 46.2 µM), for inactives: at the highest dose activity change, negative = growth inhibition, most hits filed as inhibitors; hit rate 12% among 420,000; AID 686979; also: potency is read from the fitted curve at half-maximal effect; nearly all actives have a fitted effect of over 55% in size
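Cell growth measured by CellTiter-Glo luminescence after a minimum 48 h, 37 C compound exposure with 20 nM CPT in Tdp1-knockout DT40 cells stably expressing hTDP1, seeded 400/well; qHTS titration format.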
TDP1 cell noCPT: qHTS for Inhibitors of human tyrosyl-DNA phosphodiesterase 1 (TDP1): qHTS in cells in absence of CPT; DT40 Tdp1-/- hTDP1 cells, no CPT, ATP luminescence, 48 h; Potency, µM (series often up to 46.2 µM), without a hit: at the highest dose activity change, negative = growth inhibition, usual class: inhibitors; hit rate 15% among 420,000; AID 686978, 2013; also: potency is read from the fitted curve at half-maximal effect; nearly all actives have a fitted effect of over 55% in size
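Luminescent ATP content (CellTiter-Glo) served as the growth readout. Knockout chicken DT40 cells expressing human TDP1 were exposed to compounds without camptothecin for a minimum 48 hr at 37 °C.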
VP16 counter: Gal4-VP16 reporter inhibition counter-screen; Drosophila S2 Gal4-VP16 UAS-luciferase, luminescence, 20 h; Potency, µM (top dose mostly 53.6 µM), for the others: at the highest dose activity, negative = inhibition, hits mostly inhibitors; hit rate 3.5% among 310,000;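 also: Gal4-VP16 expression switched on by copper sulfate through the metallothionein promoter; potency is read from the fitted curve at half-maximal effect; nearly all actives have a fitted effect of over 50% in size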
IL-1B inflam inh: blocks inflammasome-driven IL-1 beta release; activity change, % at 57.5 µM; THP-1 LPS/ATP IL-1B secretion, AlphaLISA, 16 h; hits give low values; AID 743279; hit rate 4.7% among 360,000; in the data active = activity change below about -50%; inconclusive = mostly about -30% to -49%
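THP-1 cells pretreated 1 hr with compounds (up to 57.5 uM final), then stimulated with LPS (250 ng/mL final) plus ATP (1.25 mM final); secreted IL-1B measured by AlphaLISA after 16 hr, decreased signal indicating inhibition.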
RORg inh: ROR gamma (mouse) transcription inhibition; P51450; Drosophila S2 Gal4-RORgamma UAS-luciferase reporter, 20 h; Potency, µM (top dose mostly 53.6 µM), without a hit: at the top dose activity change, negative = inhibition, most hits filed as inhibitors; hit rate 5.4% among 310,000; AID 2551; also: potency is read from the fitted curve at half-maximal effect; nearly all actives have a fitted effect of over 60% in size
Target sequence (P51450 whole entry, looked up, the tested form may be a part): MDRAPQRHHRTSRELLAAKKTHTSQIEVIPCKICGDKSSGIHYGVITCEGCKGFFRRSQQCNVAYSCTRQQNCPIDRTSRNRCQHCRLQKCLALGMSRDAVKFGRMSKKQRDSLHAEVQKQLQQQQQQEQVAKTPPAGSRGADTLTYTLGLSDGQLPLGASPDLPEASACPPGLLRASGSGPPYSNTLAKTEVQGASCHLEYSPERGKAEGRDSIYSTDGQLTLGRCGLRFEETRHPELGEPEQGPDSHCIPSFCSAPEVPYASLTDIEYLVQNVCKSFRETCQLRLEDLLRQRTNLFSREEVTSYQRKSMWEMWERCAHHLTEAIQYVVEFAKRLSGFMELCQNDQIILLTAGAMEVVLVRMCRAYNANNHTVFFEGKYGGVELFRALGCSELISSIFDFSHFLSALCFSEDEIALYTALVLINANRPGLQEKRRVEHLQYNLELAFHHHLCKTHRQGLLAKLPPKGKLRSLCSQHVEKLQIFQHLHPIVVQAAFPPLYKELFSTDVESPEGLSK
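Luminescence from a UAS-regulated Photinus luciferase reporter in stably transfected Drosophila Schneider cells is measured; decreased signal marks ROR gamma inhibition. Fusion expression is induced by 700 uM copper sulfate for 20 hr.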
ELG1 DNA repair: inhibitors of ELG1-dependent DNA repair in HEK293T cells. HEK293T ELG1-luciferase reporter, luminescence, 16 h; DNA damage induced by 5-fluorouridine. Potency, µM (series often up to 46.1 µM), inactives show at the highest dose activity change, negative = inhibition, actives largely listed as inhibitors. hit rate 2.3% among 330,000; also: potency is read from the fitted curve at half-maximal effect; nearly all actives have a fitted effect of over 55% in size
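Reporter activity after DNA damage by 5-fluorouridine is monitored. Compound-treated cells incubate 16 hr at 37 °C, then ONE-Glo is added for 30 min before luminescence reading.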
* hit, by the source's call; u = inconclusive; x = no result given; [ ] = remark or other dose. Shown are actives, neighbours in structure and some others; about 21% of the full set was active somewhere. Unless noted, calls follow the shape of the dose curve; as a rule, active = well fitted curve in the direction sought with a large enough effect; inconclusive = small, poorly fitted or top-dose-only effect, or another doubt; inactive = no such curve, though single readings can be large; an effect the other way counts as inactive or inconclusive. % is scaled to controls: 0 for no effect and ±100 for the full control effect.

SMILES	DT40 TDP1 CPT	TDP1 cell noCPT	VP16 counter	IL-1B inflam inh	RORg inh	ELG1 DNA repair
COc1ccc(C2C(C(=O)Nc3cccnc3)=C(C)Nc3nc(-c4ccccc4)nn32)cc1OC (stereo not drawn)	-2%	-8%	x	x	x	x
O=C(COC(=O)c1ccc(O)cc1)Nc1ccc(OC(F)F)cc1	u	16µM*	-3%	36	32%	0%
Cc1ccccc1OCC(=O)Nc1cccc(C(=O)O)c1	5%	5%	6.3µM*	26	2.5µM*	u
COc1ccccc1N1CC(C(=O)OCC(=O)Nc2c(C)cccc2C)CC1=O (stereo not drawn)	-1%	-9%	-12%	6	0%	14%
O=C1CN(C(=O)CSc2nnnn2-c2ccc(Cl)cc2)c2ccccc2N1	-12%	-27%	-3%	-11	3.5µM*	u
Clc1ccccc1CN(Cc1ccccc1)C(c1cccs1)c1nnnn1C1CCCC1 (stereo not drawn)	u	21µM*	u	u	17%	x
CC1=NN(c2nc(C)cc(C)n2)C(=O)C1CCC(C)C (stereo not drawn)	u	u	7.9µM*	-10	2µM*	18%
CCCn1c(CN2CCN(C(=O)OCC)CC2)nc2cc(NC(C)=O)ccc21	u	16µM*	-3%	-3	14%	-19%
CC(=NNc1nc2ccccc2o1)c1cc2ccccc2cn1	0.13µM*	0.13µM*	x	-102*	x	x
COc1cccc(NC(=S)NNC(=O)Cn2nc([N+](=O)[O-])cc2C)c1	u	-5%	-1%[10 µM]	18	-26%	9%
O=C(Nc1ncc(Cc2ccc(SC(F)F)cc2)s1)c1ccc(OC(F)F)cc1	1.3µM*	1µM*	u	22	-45%	u
Clc1ccccc1-c1ccc2ncnc(NCc3cccnc3)c2c1	u	u	-16%	x	u	11%
O=C(NCCc1ccccc1)c1cccc(Br)c1	-19%	u	1%	-18	27%	u
CN(CC(=O)Nc1c(F)cccc1F)Cc1cccs1	9%	2%	-9%	-13	7%	-1%
S=C(Nc1ccccc1)N1CCOCC1	5%	12%	-2%	1	-26%	9%
Cn1c(=O)c2c(nc(NCc3cccnc3)n2Cc2ccc(Cl)cc2)n(C)c1=O	u	5.8µM*	0%	u	22%	21µM*
CCOC(=O)c1nnn(CC(=O)NC(=O)Nc2ccc(F)cc2)c1C(=O)OCC	-12%	-26%	-4%	-5	27%	-2%
COc1ccc(-c2nc(CSCC(=O)NCc3ccc4c(c3)OCO4)c(C)o2)cc1	-18%	-13%	13µM*	18	13µM*	u
CC(N)c1csc(Nc2cc(Oc3ccccc3)ncn2)n1 (stereo not drawn)	u	0.041µM*	x	-65*	x	x
O=C(O)c1ccccc1NCc1ccco1	-19%	u	-1%	-1	1%	0%
CCCCCCP(=O)(O)c1ccccc1	17%	4%	0%	23	-4%	3%
COc1ccc(-n2nc(C(=O)NCCc3ccc(Cl)cc3)c3c4ccccc4n(C)c3c2=O)cc1	8.2µM*	10µM*	x	x	x	x
Cc1ccc(C)c(NC(=O)C(c2ccccc2)N2Cc3ccccc3C2=O)c1 (stereo not drawn)	u	-26%	x	x	x	x
Clc1cccc(CN2C3=NCCCN3c3ccccc32)c1	u	u	-6%	-17	-11%	-23%
CCOC(=O)c1c(CN2CCCCC2C)oc2ccc(OC)cc12 (stereo not drawn)	21µM*	u	-1%	-4	-18%	u
CC(=O)c1cccc(Nc2ncnc3ccc(Br)cc23)c1	16µM*	21µM*	7%	117	3%	18µM*
CCCCSc1nc2sc3c(c2c(=O)n1-c1ccc(C)cc1)CCN(C)C3	16µM*	15µM*	2%	u	u	u
CCOc1ccc2nnnn2n1	0%	6%	-2%	15	-25%	-24%

Compound activity: PubChem BioAssay, National Center for Advancing Translational Sciences (NCATS)
